# According to PubChem BioAssay AID1554 (Broad Institute, 2009):
# Hit rate of the full screen: of about 300,000 compounds, about 520 (0.17%) were called active. Many of the other results were omitted from the sample, so actives are more common in it than they were. Values without a mark were called inactive. No stated cut-off is given here; in the data, active means inhibition above about 50%; inconclusive means no clear call, values can overlap the other calls; inactive means below that.
# Assay: PubChem AID 1554
# Details: BJeLR (HRASV12) viability, CellTiter-Glo ATP luminescence, 48 h; stronger effect = higher value; concentration not given here
row,Structure (SMILES),inhibition
1,CC1(C)CC(=O)C(C=NCCN2CCN(C(=S)Nc3cccc(Cl)c3)CC2)=C(O)C1,8.42%
2,COc1cc(OC)cc(C(=O)N[C@H](C(=O)Nc2nc3ccccc3[nH]2)C(C)C)c1,50.8% (active)
3,COCCNC(=S)N1CCN(C)CC1,6.68%
4,Cc1ccc(-c2nn(-c3ccccc3)cc2/C=N/NC(=O)c2ccc3c(c2)OCO3)cc1,11.4%
5,COc1ccc(CNC(=O)CCC(=O)Nc2nnc(C(C)C)s2)cc1,2.41%
6,CCOC(=O)C1=C(c2ccc(OC)cc2)C(=O)c2ccccc2C1=O,110% (active)
7,CCOC(=O)c1c(N)sc2c1CCCC2=O,7.59%
8,COc1ccc(C(=O)N[C@H](C(=O)NCc2ccccc2)C(C)C)cc1,-8.87%
9,Cc1ccc(S(=O)(=O)N2CCCC2C(=O)OCc2nc3sc(C)c(C)c3c(=O)[nH]2)cc1 (configuration not stated),2%
10,CCCCOc1ccc(C(=O)NN2CCN(C)CC2)cc1,1.04%
11,OCCn1c(-c2ccccc2)csc1=Nc1ccccc1,3.02%
12,C=CCn1c(SCC(=O)c2ccc(Br)cc2)nnc1C(C)NC(=O)Cc1ccc(OC)cc1 (configuration not stated),2.52%
13,COC(=O)CN1C(=O)C(C)(C)Oc2ccc(C(=O)Nc3cccc(OC)c3)cc21,-4.31%
14,COC(=O)c1c(C(=O)OC)c(-c2cccc(C)c2)n2c1CS(=O)C2 (configuration not stated),0.411%
15,CCOC(=O)c1c(C)[nH]c(C)c1S(=O)(=O)N(C)CC(=O)Nc1ccccc1C,1.31%
16,Cc1cc(Oc2ccc(Cl)cc2)nc(SCC(=O)c2ccccc2)n1,-7.21%
17,CC(C)(C)OC(=O)NC(Cc1ccccc1)C(=O)NC(CSC1CCCCO1)C(=O)NN (configuration not stated),10.4%
18,NC(=O)C1CC(=O)N(c2ccc(OCC(=O)NCc3ccccc3)cc2)C1 (configuration not stated),-5.85%
19,COc1cccc(NC(=O)c2ccccc2N(Cc2ccccc2)S(C)(=O)=O)c1,3.05%
20,COc1cc(CN2CCN(Cc3ccc(C)cc3)CC2)c([N+](=O)[O-])cc1OC,1.71%
21,COC(=O)c1ccc(OCC(O)CN(CCO)CC(O)Cn2ccc3ccccc32)cc1 (configuration not stated),1.45%
22,O=C(CNC(=O)c1ccccc1)Oc1ccc([N+](=O)[O-])cc1,-1.21%

row,Structure (SMILES),inhibition
1,CCOc1ccc2[nH]c3nc(SCC(=O)NC4CCCC4)nnc3c2c1,19.9%
2,Cc1ccc(NC(=O)/C(=C/c2ccc([N+](=O)[O-])cc2)NC(=O)c2ccccc2)cc1,-1.53%
3,Cc1ccc(-c2nn(-c3ccccc3)cc2CN(Cc2ccccc2)C(=O)CCC(=O)O)o1,-0.0578%
4,CCOc1ccc(C(C)=O)cc1CSc1nnc(-c2ccncc2)n1CCOC,-17.6%
5,COC(=O)C(C(=O)Nc1cccc(Cl)c1C)C1CCCC1 (configuration not stated),-7.59%
6,CC12C(=O)N(n3cnnc3)C(=O)C1C1C=CC2C1 (configuration not stated),6.14%
7,Cc1nnc(SCC(=O)N2c3ccccc3C(C)(c3ccc(Cl)cc3)CC2(C)C)s1 (configuration not stated),13.1%
8,N#Cc1cccc(CN2CCC(=O)N([C@H](CO)c3ccccc3)CC2)c1,4.84%
9,O=[N+]([O-])c1cc(Br)c(O)c(/C=N/Nc2nc3ccccc3s2)c1,7.46%
10,O=C(c1ccc(OC2CCN(Cc3ccccn3)CC2)cc1)N1CCCCCC1,-3.12%
11,O=C(CCC(=O)NNc1nc2ccccc2c2nc(-c3ccccc3)nn12)NCCCN1CCCC1=O,0.872%
12,O=C(c1cc(-c2ccc(Cl)s2)nc2ccccc12)N1CCOCC1,-8.28%
13,Cn1cc(CCC(=O)N2CCCC(C(=O)c3ccc(C(C)(C)C)cc3)C2)cn1 (configuration not stated),-7.89%
14,COC(=O)c1ccc(C(=O)Nc2cc(Cl)ccc2Cl)cc1NC(=O)c1ccccc1C,5.33%
15,CC(C)(C)SCCSC1=CC(=O)CC(c2ccccc2)C1 (configuration not stated),7.66%
16,CCOc1ccc(OCCSc2nc3ccccc3n2CC(=O)O)cc1,-3.19%
17,CCCc1cc(=O)[nH]c(SCC(=O)c2c(N)n(CC(C)C)c(=O)n(C)c2=O)n1,63.2% (active)
18,CCOC(=O)CNc1nc(Cl)nc(Nc2ccc(OC)cc2OC)n1,-1.85%
19,CC(C)CN(C(=O)c1cccc(S(=O)(=O)N2CCCCC2)c1)C1CCS(=O)(=O)C1 (configuration not stated),2.4%
20,CC1COc2ccccc2N1S(=O)(=O)c1ccccc1 (configuration not stated),-0.313%
21,Cc1c(C(=O)N(Cc2ccccc2)Cc2cccnc2)cnn1-c1ccc(F)cc1,-6%
22,Cc1cccc(-n2ncc(Cl)c(Cl)c2=O)c1,90.5% (active)

row,Structure (SMILES),inhibition
1,NC(=O)CC[C@@H]1NC(=O)[C@H](CO)NC(=O)c2cc([N+](=O)[O-])cc(I)c2NCC[C@@H](C(N)=O)NC1=O,-1.96%
2,COc1ccc(Nc2ncc(F)c(N3CCOCC3)n2)cc1,-4.96%
3,CN(C)CCN(Cc1ccccc1)S(=O)(=O)c1csc(C(N)=O)c1,7.25%
4,CCOc1c(N2CCCCC2)c(=O)c1=O,5.32%
5,COc1ccc(S(=O)(=O)N2CCOCC2)cc1NC(=O)COc1ccccc1,-1.51%
6,CCCCCC(O)(CCN1CCCCC1)c1ccccc1 (configuration not stated),-2.94%
7,CC[C@]1(O)C[C@@H]2CN(CCc3c([nH]c4ccccc34)[C@@](C(=O)OC)(c3cc4c(cc3OC)N(C)[C@H]3[C@@](O)(C(=O)OC)[C@H](OC(C)=O)[C@]5(CC)C=CCN6CC[C@]43[C@@H]65)C2)C1,69.1% (active)
8,COc1ccc2c(c1)N(C)/C(=C1/SC(=S)N(NC(C)=O)C1=O)S2,1.69%
9,Cc1ccc(Oc2nc(-c3ccccn3)nc3ccccc23)cc1,4.2%
10,Cc1ccc2[nH]c(=O)c(CN3CCCCC3)c(-c3ccccc3)c2c1,4.95%
11,Clc1ccc2c(c1)C1=C(C(c3ccncc3)O2)C(c2ccc(Br)cc2)n2ncnc2N1 (configuration not stated),-10%
12,CCCCCCCCCCCCn1ccc(=N)cc1,87.5% (active)
13,Cc1nnc(SC(C)C(=O)Nc2ccc(S(=O)(=O)NC3CCCCC3)cc2)s1 (configuration not stated),-6.12%
14,CCOC(=O)c1sc(C)c2c1NC(C)(c1cccc3ccccc13)NC2=O (configuration not stated),-6.51%
15,Cc1ccc(NC(=O)c2cnc(SCC(=O)NCC3CCCO3)n(C)c2=O)cc1 (configuration not stated),1.95%
16,CC1=C/C(=N\OS(=O)(=O)c2ccccc2)C=CC1=O,91.4% (active)
17,CC(OC(=O)CN1C(=O)C2CCCCC2C1=O)C(=O)Nc1ncc(Cl)cc1Cl (configuration not stated),6.26%
18,Oc1ccc2ccccc2c1N=Nc1nccs1,77.1% (active)
19,Cc1ccc(CSCCNC(=O)CN(c2ccc(F)cc2)S(C)(=O)=O)cc1,-8.45%
20,CSc1n[nH]c(=S)n1N,6.98%
21,CSc1nc(C)nc(C2CC2)c1C#N,-2.16%
22,O=C(Nc1ccc(C(=O)O)cc1)/C(=C\c1ccccc1)NC(=O)c1ccc(Br)cc1,-0.97%

row,Structure (SMILES),inhibition
1,O=C(NCc1ccc2c(c1)OCO2)c1sccc1Br,-9.24%
2,O=C(Nc1ccc(Cl)cc1)/C(=C1\CCCN1)[N+](=O)[O-],-2.59%
3,CCOC(=O)c1sc(NC(=O)CSc2nc(O)c(Cc3ccccc3)c(=O)[nH]2)nc1C,5.77%
4,COc1ccccc1N(C(=O)Cn1nnc2ccccc21)C(C(=O)NCc1ccco1)c1ccc(C)o1 (configuration not stated),-3.41%
5,CCOC(=O)c1c(C)[nH]c2c1-c1ccccc1C(=O)C2=O,74.1% (active)
6,O=c1c(Cl)c(NC2CC2)cnn1-c1ccccc1,-3.03%
7,COc1cc(NC(=O)CSC(=S)N2CCCC2)c(OC)cc1Cl,-1.51%
8,O=C(NCCOc1cccnc1)c1ccc(OC2CCN(Cc3ccccn3)CC2)cc1,113% (active)
9,CC12CCC(C(=O)N(CCC#N)CCC#N)(CC1=O)C2(C)C (configuration not stated),-15.4%
10,COc1cccc(C(=O)Nc2ccc(N3CCN(C(=O)c4ccco4)CC3)cc2)c1,11.7%
11,COC(=O)c1c(NC(=O)c2ccccc2F)sc2c1C(C(=O)OC)CC2 (configuration not stated),-1.69%
12,COc1ccccc1N1CCN(C(=O)c2cc(=O)c3cc(C)ccc3o2)CC1,8.05%
13,CC1(C)Oc2ccc3ccc(=O)oc3c2/C(=N/O)C1=O,0.973%
14,CCCOc1ccc(C(=O)C(CCC(CNCC)C(=O)c2ccc(OCCC)cc2)CNCC)cc1 (configuration not stated),137% (active)
15,COc1ccc(S(=O)(=O)N2CCOC2CNC(=O)C(=O)NCc2ccc(F)cc2)cc1 (configuration not stated),6.34%
16,O=C(NNc1c2ccccc2nc2ccccc12)c1cc2ccccc2cc1O,11.9%
17,Cc1cc(C)c(NC(=O)CN2CCCCCC2)c(C)c1,-2.78%
18,COc1ccc(N2CCN(C(C)=C3C(=O)c4ccccc4C3=O)CC2)cc1,2.27%
19,CC[C@]1(O)CC2CN(CCc3c([nH]c4ccccc34)[C@@](C(=O)OC)(c3cc4c(cc3OC)N(C=O)[C@H]3[C@@](O)(C(=O)OC)[C@H](OC(C)=O)[C@]5(CC)C=CCN6CC[C@]43[C@@H]65)C2)C1 (some centres not stated),34.8%
20,CCCCCN1CC(O)=C(c2ccccc2)C1=N,-8.91%
21,COc1ccc(CCNC(=O)COC(=O)Cc2cc(OC)c(OC)c(OC)c2)cc1,0.941%
